Source: paper PMC5540273 (PLoS ONE, 2017)

The compounds below were run on LATS2. Conditions: concentration: 1 μM, replicates: in singlicate; n = 1.
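Note: KINOMEscan kinase panel screen.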

Structure (SMILES) | %Inh
CN1C(=O)C(Nc2ccc(Cl)c(C(=O)O)c2)=C(c2ccc(Cl)cc2)C1=O [SB-404290] | 15%
Cc1nnc(-c2ccc3occ(-c4ccc(S(C)=O)cc4)c3c2)[nH]1 (stereo not shown) | 0%
Clc1cc(Cl)cc(Nc2ccnc(Nc3cc(Cl)cc(Cl)c3)n2)c1 [GSK175726] | 17%
O=C(Nc1ccc2c(c1)OCO2)NC1CCN(c2ccnc(Nc3ccc(F)cc3)n2)C1 (stereo not shown) [GSK1379724] | 0%
CS(=O)(=O)c1ccc(-c2c(-c3ncn[nH]3)sc(N3CCOCC3)c2C#N)cc1 | 9%
COc1ccc(C2=C(Nc3cccc(C(=O)O)c3)C(=O)NC2=O)cc1 [SB-390765] | 20%
CS(=O)(=O)c1ccc(-c2nc3n(c2-c2ccncc2)CCC3)cc1 [SKF-105942] | 0%
C[C@@H]1CCCCN1c1cc(-c2ccc3c(N)n[nH]c3c2)nc(N)n1 [GSK2258759] | 14%
COc1ccc2nc(-c3cccc(C)n3)nc(Nc3ccncc3)c2c1 [GSK204919] | 0%
O=S(=O)(c1ccc(-c2ccnc3[nH]ccc23)cc1)N1CCCC1 [GSK846226] | 68%
Cn1ccc2ncnc(Oc3ccc(NC(=O)Nc4ccccc4)cc3)c21 | 13%
Cc1ccc(C(=O)Nc2ccc(Nc3ccnc4cc(-c5ccccn5)ccc34)cc2O)cc1.Cl [GW440146] | 0%
COc1ccc(CNC(=O)NC2CCN(c3ccnc(Nc4cc(OC)c(OC)c(OC)c4)n3)C2)cc1 (stereo not shown) [GSK1379748] | 11%
Cc1cc(-c2ccc3c(c2)CC[C@@H](N[C@@H](C)c2ccccc2)C3)cnc1N.Cl [GW412617] | 0%
Cl.O=C(Nc1cccc(-c2nn3ncccc3c2-c2ccnc(Nc3cccnc3)n2)c1)c1c(F)cccc1F [GSK312879] | 0%
COC(=O)c1c(-c2ccccc2)c2cc(OC)ccc2c(=O)n1Cc1ccccc1 | 0%
O=C(Nc1n[nH]c2nc(-c3nccs3)c(Br)cc12)C1CC1 [SB-742251] | 0%
COc1cc(Nc2nccc(N3CCC(NC(=O)Nc4cc(C)ccc4C)C3)n2)cc(OC)c1OC (stereo not shown) [GSK1379762] | 0%

Structure (SMILES) | %Inh
COc1cccc(NC(=O)NC2CCN(c3ccnc(Nc4ccc(F)cc4)n3)C2)c1 (stereo not shown) [GSK1379721] | 0%
Cl.Oc1ccc(-c2nc(-c3ccccc3)[nH]c2-c2ccncc2)cc1 [SB-428218] | 48%
Cc1ccc(-c2cc(-c3c[nH]nc3-c3ccccn3)ccn2)cc1 [GW684088] | 6%
Nc1ncnc2[nH]c(-c3ccccc3)nc12 [AH5015] | 0%
O=C(Nc1n[nH]c2cc(-c3cccc(F)c3F)ccc12)C1CC1 [SB-733894] | 22%
Cc1ccc(NC(=O)Nc2cc(C(C)(C)C)nn2-c2ccccc2)cc1 [GSK1014915] | 0%
Cc1cccc(-c2nc(C)cc(Nc3ccncc3)n2)n1 [GSK257997] | 0%
Cn1cncc1-c1ccc2ncnc(Nc3ccc(OCc4ccccc4)cc3)c2c1 [GW320571] | 0%
CCn1c(-c2ccccn2)nc2cnccc21 [SB-736398] | 0%
Cc1c(Cn2ccn3c(=O)cc(N4CCOCC4)nc23)cccc1C(F)(F)F [GSK2289044] | 13%
O=C(O)COc1ncnc2cc(-c3ccc4[nH]ncc4c3)sc12 | 48%
O=C(Nc1ccccc1)Nc1cccc(Oc2ccc3nccn3n2)c1 | 30%
Cc1ccccc1-n1cnc2c(N)ncnc21 [SKF-97510] | 3%
CC(=O)Nc1nc2cnc(Nc3cc(NC(=O)c4cccc(CCC#N)c4)ccc3C)nc2s1 | 29%
CC1=C(C(=O)Nc2cc3cn[nH]c3cc2F)C(c2ccc(C(F)(F)F)cc2)CC(=O)N1 (stereo not shown) [GSK429286] | 39%
COc1ccc(Nc2nccc(-c3cccc(NC(=O)c4cc5cc(F)ccc5[nH]4)c3)n2)cc1 [GSK1229782] | 6%
O=C1NC(=O)C(N2CCc3ccccc32)=C1c1ccccc1Cl [SB-373598] | 19%

The compounds below were run on LCK. Conditions: concentration: 1 μM, replicates: in singlicate; n = 1.

Structure (SMILES) | %Inh
CN1C(=O)C(Nc2ccc(Cl)c(C(=O)O)c2)=C(c2ccc(Cl)cc2)C1=O [SB-404290] | 23%
Cc1nnc(-c2ccc3occ(-c4ccc(S(C)=O)cc4)c3c2)[nH]1 (stereo not shown) | 46%
Clc1cc(Cl)cc(Nc2ccnc(Nc3cc(Cl)cc(Cl)c3)n2)c1 [GSK175726] | 27%
O=C(Nc1ccc2c(c1)OCO2)NC1CCN(c2ccnc(Nc3ccc(F)cc3)n2)C1 (stereo not shown) [GSK1379724] | 12%
CS(=O)(=O)c1ccc(-c2c(-c3ncn[nH]3)sc(N3CCOCC3)c2C#N)cc1 | 8%
COc1ccc(C2=C(Nc3cccc(C(=O)O)c3)C(=O)NC2=O)cc1 [SB-390765] | 10%
CS(=O)(=O)c1ccc(-c2nc3n(c2-c2ccncc2)CCC3)cc1 [SKF-105942] | 8%
C[C@@H]1CCCCN1c1cc(-c2ccc3c(N)n[nH]c3c2)nc(N)n1 [GSK2258759] | 0%
COc1ccc2nc(-c3cccc(C)n3)nc(Nc3ccncc3)c2c1 [GSK204919] | 4%
O=S(=O)(c1ccc(-c2ccnc3[nH]ccc23)cc1)N1CCCC1 [GSK846226] | 5%
Cn1ccc2ncnc(Oc3ccc(NC(=O)Nc4ccccc4)cc3)c21 | 20%
Cc1ccc(C(=O)Nc2ccc(Nc3ccnc4cc(-c5ccccn5)ccc34)cc2O)cc1.Cl [GW440146] | 84%
COc1ccc(CNC(=O)NC2CCN(c3ccnc(Nc4cc(OC)c(OC)c(OC)c4)n3)C2)cc1 (stereo not shown) [GSK1379748] | 7%
Cc1cc(-c2ccc3c(c2)CC[C@@H](N[C@@H](C)c2ccccc2)C3)cnc1N.Cl [GW412617] | 34%
Cl.O=C(Nc1cccc(-c2nn3ncccc3c2-c2ccnc(Nc3cccnc3)n2)c1)c1c(F)cccc1F [GSK312879] | 44%
COC(=O)c1c(-c2ccccc2)c2cc(OC)ccc2c(=O)n1Cc1ccccc1 | 0%
O=C(Nc1n[nH]c2nc(-c3nccs3)c(Br)cc12)C1CC1 [SB-742251] | 0%
COc1cc(Nc2nccc(N3CCC(NC(=O)Nc4cc(C)ccc4C)C3)n2)cc(OC)c1OC (stereo not shown) [GSK1379762] | 21%

Structure (SMILES) | %Inh
COc1cccc(NC(=O)NC2CCN(c3ccnc(Nc4ccc(F)cc4)n3)C2)c1 (stereo not shown) [GSK1379721] | 1%
Cl.Oc1ccc(-c2nc(-c3ccccc3)[nH]c2-c2ccncc2)cc1 [SB-428218] | 20%
Cc1ccc(-c2cc(-c3c[nH]nc3-c3ccccn3)ccn2)cc1 [GW684088] | 7%
Nc1ncnc2[nH]c(-c3ccccc3)nc12 [AH5015] | 26%
O=C(Nc1n[nH]c2cc(-c3cccc(F)c3F)ccc12)C1CC1 [SB-733894] | 0%
Cc1ccc(NC(=O)Nc2cc(C(C)(C)C)nn2-c2ccccc2)cc1 [GSK1014915] | 24%
Cc1cccc(-c2nc(C)cc(Nc3ccncc3)n2)n1 [GSK257997] | 34%
Cn1cncc1-c1ccc2ncnc(Nc3ccc(OCc4ccccc4)cc3)c2c1 [GW320571] | 13%
CCn1c(-c2ccccn2)nc2cnccc21 [SB-736398] | 12%
Cc1c(Cn2ccn3c(=O)cc(N4CCOCC4)nc23)cccc1C(F)(F)F [GSK2289044] | 7%
O=C(O)COc1ncnc2cc(-c3ccc4[nH]ncc4c3)sc12 | 0%
O=C(Nc1ccccc1)Nc1cccc(Oc2ccc3nccn3n2)c1 | 33%
Cc1ccccc1-n1cnc2c(N)ncnc21 [SKF-97510] | 100%
CC(=O)Nc1nc2cnc(Nc3cc(NC(=O)c4cccc(CCC#N)c4)ccc3C)nc2s1 | 27%
CC1=C(C(=O)Nc2cc3cn[nH]c3cc2F)C(c2ccc(C(F)(F)F)cc2)CC(=O)N1 (stereo not shown) [GSK429286] | 22%
COc1ccc(Nc2nccc(-c3cccc(NC(=O)c4cc5cc(F)ccc5[nH]4)c3)n2)cc1 [GSK1229782] | 46%
O=C1NC(=O)C(N2CCc3ccccc32)=C1c1ccccc1Cl [SB-373598] | 35%
